Laboratory results published in PubChem BioAssay (NCATS).
Where “and” joins values, the source holds several entries; their conditions need not be identical. Identical values can stand only once. Results filed as inconclusive are left out. A structure can be active in one record and inactive in another. Calls of active or inactive are those of the source. Unless noted, the call rests on the fitted dose curve; in most records, active means well fitted curve in the direction sought with a large enough effect; inconclusive means small, poorly fitted or top-dose-only effect, or another doubt; inactive means no such curve, though single readings can be large; an effect the other way counts as inactive or inconclusive.

Assays:
[1] = biological target: Cytochrome P450 1A2 (Homo sapiens) (UniProt P05177); assay: p450-cyp1a2 (AID 410; calls by dose curve; further: potency means the concentration at half of the fitted maximal effect;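 on activity change, negative = inhibition: -100% = full effect of reference inhibitor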); conditions: recombinant CYP1A2, luciferin-ME demethylation, luminescence; series mostly up to 57 µM
Sequence of Cytochrome P450 1A2 (Homo sapiens) (P05177 whole entry, looked up): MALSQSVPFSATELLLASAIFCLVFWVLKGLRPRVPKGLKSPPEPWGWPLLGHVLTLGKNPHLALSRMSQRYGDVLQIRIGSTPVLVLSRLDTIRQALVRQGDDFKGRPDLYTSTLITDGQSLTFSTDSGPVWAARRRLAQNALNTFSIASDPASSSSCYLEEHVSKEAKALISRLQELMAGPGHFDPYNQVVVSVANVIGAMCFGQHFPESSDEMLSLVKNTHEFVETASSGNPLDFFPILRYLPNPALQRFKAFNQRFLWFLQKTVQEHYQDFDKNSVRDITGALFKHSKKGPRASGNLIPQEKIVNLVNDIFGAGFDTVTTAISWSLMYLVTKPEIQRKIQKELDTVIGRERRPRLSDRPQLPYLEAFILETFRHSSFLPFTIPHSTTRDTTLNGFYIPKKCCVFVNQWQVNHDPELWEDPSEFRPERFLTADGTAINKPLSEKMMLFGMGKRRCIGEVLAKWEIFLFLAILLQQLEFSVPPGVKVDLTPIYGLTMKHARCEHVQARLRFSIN
Procedure, shortened: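 20nM CYP1A2, 100uM Luciferin-ME (=Km), 100mM KPO4; cpd 10 min RT; +NADPH regen, 60 min RT; stop/detect 20 min; luminescence. Normalized to furafylline 57 uM = full inhibition.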

[2] = biological target: Glucocorticoid receptor (Homo sapiens) (UniProt P04150); assay: GR-GFP Redistribution (AID 450;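 active means compounds whose dose series gives a full or clear partial fitted curve of increased nuclear translocation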; further: potency means the concentration at half of the fitted maximal effect); conditions: U2OS GR-GFP nuclear translocation, laser cytometry, 2 h
Sequence of Glucocorticoid receptor (Homo sapiens) (P04150 whole entry, looked up, the tested form may be a part): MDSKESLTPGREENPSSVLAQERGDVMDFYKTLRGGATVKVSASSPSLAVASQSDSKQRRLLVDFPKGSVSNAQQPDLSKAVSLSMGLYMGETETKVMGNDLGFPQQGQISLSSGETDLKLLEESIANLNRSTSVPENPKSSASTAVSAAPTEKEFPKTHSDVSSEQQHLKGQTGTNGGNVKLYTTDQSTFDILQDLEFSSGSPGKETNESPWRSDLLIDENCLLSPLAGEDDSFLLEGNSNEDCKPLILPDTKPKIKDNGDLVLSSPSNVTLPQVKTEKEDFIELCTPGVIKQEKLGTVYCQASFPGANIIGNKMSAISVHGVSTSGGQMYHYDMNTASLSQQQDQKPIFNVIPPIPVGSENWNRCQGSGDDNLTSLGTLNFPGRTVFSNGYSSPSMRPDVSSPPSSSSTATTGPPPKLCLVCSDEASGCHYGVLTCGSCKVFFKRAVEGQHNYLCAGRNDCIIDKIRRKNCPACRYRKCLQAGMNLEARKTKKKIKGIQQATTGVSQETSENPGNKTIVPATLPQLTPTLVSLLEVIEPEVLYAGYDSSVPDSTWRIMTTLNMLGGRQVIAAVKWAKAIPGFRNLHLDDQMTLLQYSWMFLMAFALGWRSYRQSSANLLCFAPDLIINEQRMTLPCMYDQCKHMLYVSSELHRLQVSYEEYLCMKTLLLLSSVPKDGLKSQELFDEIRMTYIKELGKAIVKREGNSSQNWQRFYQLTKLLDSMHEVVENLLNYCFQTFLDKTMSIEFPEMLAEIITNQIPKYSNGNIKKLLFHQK

[3] = biological target: Mitogen-activated protein kinase 10 (Mus musculus) (UniProt Q61831); assay: JNK3 AlphaScreen Assay (AID 530; active means well fitted curve in either direction with a large enough effect, not every such curve was filed as active;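 further: kinase came from lysate of stimulated human HepG2 cells; signal reports phosphorylation of biotinylated GST-cJun 1-79 at Ser73 with 10 µM ATP; on the % scale 0 is the no-effect control and ±100 the full control effect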); conditions: JNK3 lysate, c-Jun phosphorylation; series mostly up to 57.1 µM
Procedure, shortened: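 Biotinylated GST-cJun(1-79) served as substrate for JNK3 in HepG2 lysates stimulated with IL-1beta and TNF-alpha. ATP was 10 uM final, pH 7.6. Ser73 phosphorylation was quantified by AlphaScreen (680 nm excitation).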

[4] = qHTS Assay for Lipid Storage Modulators (AID 1519; calls by dose curve; further: potency means the concentration at half of the fitted maximal effect); conditions: Drosophila S3 cells, BODIPY lipid droplet/cell ratio, laser cytometry, cells loaded with oleic acid
Procedure, shortened: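 Cells seeded at 5,000 per well were treated with compounds over a concentration series and loaded with oleic acid (400 uM, as added). Lipid droplet fluorescence (488 nm excitation, 500-530 nm channel) was read by laser-scanning cytometry and normalized to 20 uM Triacsin C.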

[5] = biological target: DNA dC->dU-editing enzyme APOBEC-3G (Homo sapiens) (UniProt Q9HC16); assay: qHTS for inhibitors of Vif-A3G interactions: Validation (AID 588379); conditions: Vif-A3G protein interaction assay; series mostly up to 46.1 µM; further: 0% is about no effect
Sequence of DNA dC->dU-editing enzyme APOBEC-3G (Homo sapiens) (Q9HC16 whole entry, looked up): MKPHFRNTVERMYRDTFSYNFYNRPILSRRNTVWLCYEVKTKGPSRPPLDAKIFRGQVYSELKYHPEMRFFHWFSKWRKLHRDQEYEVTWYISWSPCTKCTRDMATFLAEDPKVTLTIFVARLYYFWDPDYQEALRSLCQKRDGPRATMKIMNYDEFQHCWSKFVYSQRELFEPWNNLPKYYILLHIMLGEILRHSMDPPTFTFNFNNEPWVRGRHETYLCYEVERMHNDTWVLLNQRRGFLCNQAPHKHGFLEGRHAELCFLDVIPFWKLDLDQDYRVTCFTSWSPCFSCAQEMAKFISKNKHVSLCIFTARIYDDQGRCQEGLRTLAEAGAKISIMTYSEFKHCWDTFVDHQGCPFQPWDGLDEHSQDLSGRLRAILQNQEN
Procedure, shortened: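 Yellow fluorescence (Ex 488, Em 500-530) of Vif-coexpressing HeLa A3G-eYFP cells, scanned by Acumen cytometer, reports blocked A3G degradation. Cells plated at 700/well overnight at 37 deg C before compound addition, then a further overnight compound incubation at 37 deg C.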

[6] = tested on: Zika virus NS2B-NS3 protease; assay: Primary screen GU AMC qHTS for Zika virus inhibitors (AID 1347154); conditions: Zika NS2B-NS3 unlinked protease, AMC fluorogenic substrate; series mostly up to 54.1 µM;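 further: 0% = no-inhibitor control and -100% = no-enzyme control; nearly all actives have a fitted effect of over 70% in size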
Procedure, shortened: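 Unlinked Zika NS2B hydrophilic domain/NS3 protease domain noncovalent complex (25 nM final) in 10 mM Tris-HCl pH 8.0, 0.01% Tween 20, with AMC peptide substrate. Fluorescence (ex 340, em 450 nm) change over 15 min, room temperature; percent inhibition fitted to 4-parameter Hill equation.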

[7] = Primary qHTS for small molecule stabilizers of the endoplasmic reticulum resident proteome: Secreted ER Calcium Modulated Protein (SERCaMP) assay (AID 1508630); conditions: SH-SY5Y GLuc-SERCaMP (Gaussia luciferase released on ER calcium loss) secretion, thapsigargin, luminescence; series mostly up to 38.4 µM; further: on the % scale 0 is the no-effect control and ±100 the full control effect
Procedure, shortened: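 The SH-SY5Y reporter protocol was run at 3 concentrations up to 38.3 uM (primary) or 11 concentrations (follow-up): 16 h compound, 100 nM thapsigargin for 4 h, then extracellular luciferase luminescence.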

[8] = AP1 Signaling Pathway (AID 357; active means well fitted curve in either direction with a large enough effect, not every such curve was filed as active;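 further: ME-180 reporter cells stimulated with EGF at its EC50 level; on the % scale 0 is the no-effect control and ±100 the full control effect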); conditions: ME-180 (cervical carcinoma) AP-1-bla reporter, EGF-induced, beta-lactamase ratio, 5 h; series mostly up to 38 µM
Procedure, shortened: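 Read-out was the 460nm/530nm emission ratio (excitation 405nm) after CCF4 loading for 2.5 hours at room temperature. Cells carried an AP-1-driven beta-lactamase reporter, were stimulated with EC50 EGF plus compound for 5 hours, and AC50 values came from titrations.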

[9] = NFAT Signaling Pathway (AID 444; active means well fitted curve in either direction with a large enough effect, not every such curve was filed as active;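 further: carbachol stimulus at about its EC50 of 1 µM final; on the % scale 0 is the no-effect control and ±100 the full control effect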); conditions: Jurkat NFAT-bla M1, carbachol, beta-lactamase ratio, 5 h
Procedure, shortened: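 Jurkat cells carrying an NFAT-driven β-lactamase reporter and co-transfected muscarinic M1 receptor were treated with compound plus carbachol (1 uM final, an EC50 level) for 5 h at 37 °C. CCF4 loading followed for 1 h at RT; 460/530 nm ratio gave %activity.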

[10] = biological target: Glucocorticoid receptor (Homo sapiens) (UniProt P04150); assay: GR-EFC Redistribution (AID 451; calls by dose curve; further: potency means the concentration at half of the fitted maximal effect); conditions: CHO-K1 GR-EFC translocation, beta-gal luminescence, 2 h
Procedure, shortened: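 CHO-K1 cells stably expressing nuclear-localized β-gal enzyme acceptor and GR fused C-terminally to the enzyme donor fragment; ligand-driven nuclear translocation restores β-gal by complementation. Compounds titrated up to 46 uM final, 2 h at 37 °C; luminescence read.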

[11] = biological target: Cytochrome P450 2C19 (Homo sapiens) (UniProt P33261); assay: qHTS Assay for Inhibitors and Substrates of Cytochrome P450 2C19 (AID 899); conditions: recombinant CYP2C19, luciferin-H EGE luminescence; series mostly up to 57.1 µM; further: potency means the concentration at half of the fitted maximal effect; nearly all actives have a fitted effect of over 60% in size
Sequence of Cytochrome P450 2C19 (Homo sapiens) (P33261 whole entry, looked up): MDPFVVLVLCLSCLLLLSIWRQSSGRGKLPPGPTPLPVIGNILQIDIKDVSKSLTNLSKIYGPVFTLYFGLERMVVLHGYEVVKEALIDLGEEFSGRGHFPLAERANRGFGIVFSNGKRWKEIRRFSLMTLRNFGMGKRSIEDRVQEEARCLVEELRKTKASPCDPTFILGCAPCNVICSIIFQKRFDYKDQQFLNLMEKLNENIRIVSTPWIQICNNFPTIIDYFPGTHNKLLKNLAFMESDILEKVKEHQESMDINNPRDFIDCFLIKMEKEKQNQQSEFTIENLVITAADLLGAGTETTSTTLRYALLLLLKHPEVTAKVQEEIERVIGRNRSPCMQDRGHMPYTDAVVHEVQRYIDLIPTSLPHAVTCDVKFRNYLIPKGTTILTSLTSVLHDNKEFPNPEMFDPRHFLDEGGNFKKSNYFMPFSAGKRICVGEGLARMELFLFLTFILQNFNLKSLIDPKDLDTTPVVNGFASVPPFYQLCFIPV
Procedure, shortened: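 In 50mM KPO4, the reaction held 5nM enzyme and KM-level (10uM) Luciferin-H EGE; it ran 60 min at 37C after NADPH regeneration and a 10 min compound preincubation. Luminescence values were scaled to 57uM ketoconazole as complete inhibition.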

[12] = biological target: Pyruvate kinase (Leishmania mexicana) (UniProt Q27686); assay: qHTS Validation Assay for Inhibitors of Leishmania Mexicana Pyruvate Kinase (AID 945);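 further: 0% = DMSO only neutral control wells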; conditions: purified L. mexicana pyruvate kinase, enzyme activity, E451W mutant enzyme; series mostly up to 57.5 µM
Sequence of Pyruvate kinase (Leishmania mexicana) (Q27686 2-499 E452W): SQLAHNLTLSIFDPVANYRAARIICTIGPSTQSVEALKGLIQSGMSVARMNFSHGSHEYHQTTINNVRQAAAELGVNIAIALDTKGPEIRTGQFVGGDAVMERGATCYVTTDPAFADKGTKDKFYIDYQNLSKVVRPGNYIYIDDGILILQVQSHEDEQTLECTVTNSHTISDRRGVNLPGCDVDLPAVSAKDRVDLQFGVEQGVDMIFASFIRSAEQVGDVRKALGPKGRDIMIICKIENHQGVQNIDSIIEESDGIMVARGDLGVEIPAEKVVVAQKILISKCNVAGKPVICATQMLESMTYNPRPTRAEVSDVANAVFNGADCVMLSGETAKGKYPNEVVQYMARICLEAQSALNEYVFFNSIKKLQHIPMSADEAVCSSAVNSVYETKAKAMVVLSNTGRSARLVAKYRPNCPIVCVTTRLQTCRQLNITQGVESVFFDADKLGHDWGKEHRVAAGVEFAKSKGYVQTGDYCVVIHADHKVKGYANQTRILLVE
Procedure, shortened: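 An endpoint luciferase assay: 0.2 nM LmPYK E451W turns over 0.5 mM PEP with 0.1 mM ADP for 1 h at room temperature, pH 7.2, before PKLight addition. Values are normalized to DMSO-only wells.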

[13] = biological target: Pyruvate kinase PKM (Homo sapiens) (UniProt P14618); assay: qHTS Assay for Activators of Human Muscle Pyruvate Kinase (AID 954; active means well fitted curve in the direction sought with a large enough effect, not every such curve was filed as active;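 further: 0% = uninhibited enzyme and -100% = no enzyme or full thiadiazolimine inhibition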); conditions: purified human muscle pyruvate kinase, luciferase-coupled luminescence, 1 h; series mostly up to 57.5 µM
Procedure, shortened: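 Screening used highly purified human pyruvate kinase M2 under submaximal activity, with PEP at its Km and ADP below Km. After an hour at room temperature, ATP was read by luciferase luminescence.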

[14] = biological target: Alpha-galactosidase (Coffea arabica) (UniProt Q42656); assay: Counterscreen for Glucocerebrosidase Inhibitors: qHTS Assay for Coffee Bean alpha-Galactosidase at pH 4.5 (AID 957); conditions: purified coffee bean alpha-galactosidase, fluorogenic substrate; series mostly up to 76.9 µM;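 further: plate controls were enzyme alone for no effect and no enzyme for full effect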
Sequence of Alpha-galactosidase (Coffea arabica) (Q42656 whole entry, looked up): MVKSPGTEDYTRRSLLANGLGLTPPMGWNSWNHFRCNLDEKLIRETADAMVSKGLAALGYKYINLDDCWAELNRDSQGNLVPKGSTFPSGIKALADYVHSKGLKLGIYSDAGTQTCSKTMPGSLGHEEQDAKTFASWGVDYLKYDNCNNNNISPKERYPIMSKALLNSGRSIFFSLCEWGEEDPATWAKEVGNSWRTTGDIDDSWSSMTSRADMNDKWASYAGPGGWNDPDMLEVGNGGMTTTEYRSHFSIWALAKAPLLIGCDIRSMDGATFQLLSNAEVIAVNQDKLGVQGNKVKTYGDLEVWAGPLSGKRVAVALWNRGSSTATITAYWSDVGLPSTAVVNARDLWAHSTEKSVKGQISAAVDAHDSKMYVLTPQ
Procedure, shortened: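 Fluorogenic read-out: 4-methylumbelliferone at Ex 365/Em 440 nm after NaOH/glycine stop (pH 10). Enzyme 2 nM, 4-MU-alpha-galactoside 80 uM, citrate buffer pH 4.5, 20 min RT; normalized to no-enzyme and enzyme controls.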

[15] = biological target: Alpha-galactosidase A (Homo sapiens) (UniProt P06280); assay: Counterscreen for Glucocerebrosidase Inhibitors: qHTS Assay for Human alpha-Galactosidase at pH 4.5 (AID 992); conditions: purified enzyme, fluorogenic substrate; series mostly up to 76.9 µM; further: 0% is about no effect
Sequence of Alpha-galactosidase A (Homo sapiens) (P06280 whole entry, looked up): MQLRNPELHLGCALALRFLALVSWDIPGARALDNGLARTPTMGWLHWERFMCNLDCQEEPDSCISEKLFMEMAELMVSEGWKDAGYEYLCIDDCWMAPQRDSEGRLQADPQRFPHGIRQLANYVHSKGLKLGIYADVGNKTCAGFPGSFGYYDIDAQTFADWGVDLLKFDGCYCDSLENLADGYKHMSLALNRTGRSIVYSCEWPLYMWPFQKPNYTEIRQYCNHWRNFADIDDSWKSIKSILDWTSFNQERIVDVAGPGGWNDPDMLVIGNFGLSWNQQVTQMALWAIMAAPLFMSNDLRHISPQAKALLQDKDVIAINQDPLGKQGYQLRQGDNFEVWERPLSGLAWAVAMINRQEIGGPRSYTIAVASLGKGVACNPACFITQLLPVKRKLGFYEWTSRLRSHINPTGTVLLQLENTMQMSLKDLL
Procedure, shortened: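 Each compound is preincubated briefly with 2 nM enzyme before substrate addition (80 uM); plates then sit 20 min at ambient temperature, are quenched with 1M NaOH/1M glycine, and read fluorometrically.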

[16] = biological target: alpha-glucosidase (Oryza sativa, rice) (UniProt Q653V4); assay: Counterscreen for Glucocerebrosidase Inhibitors: qHTS Assay for Rice alpha-Glucosidase at pH 5.0 (AID 997); conditions: rice alpha-glucosidase enzyme activity; series mostly up to 76.9 µM;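 further: 0% = full activity with enzyme and -100% = basal without enzyme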
Procedure, shortened: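 Endpoint fluorogenic assay at pH 5.0: compounds (0.7 nM to 77 uM) titrated against 4 nM rice enzyme and 400 uM 4-MU-alpha-glucoside for 20 min at room temperature; NaOH/glycine stop, read ex 365/em 440 nm, Hill-fitted AC50.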

[17] = biological target: Alpha-galactosidase (Coffea arabica) (UniProt Q42656); assay: Counterscreen for Glucocerebrosidase Inhibitors: qHTS Assay for Coffee Bean alpha-Galactosidase at pH 5.9 (AID 998); conditions: coffee bean alpha-galactosidase enzyme assay; series mostly up to 76.9 µM;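 further: plate controls were uninhibited enzyme for no effect and no-enzyme basal signal for full effect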
Procedure, shortened: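 In 50 mM citric acid pH 5.9 with 0.005% Tween-20, coffee bean enzyme hydrolyses 80 uM 4-MU alpha-D-galactopyranoside over 20 min at RT. Activity is normalized to controls; AC50 comes from Hill-modelled concentration-response data.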

[18] = biological target: Cytochrome P450 2D6 (Homo sapiens) (UniProt P10635); assay: qHTS Assay for Inhibitors and Substrates of Cytochrome P450 2D6 (AID 891); conditions: recombinant CYP2D6, luciferin-ME EGE luminescence; series mostly up to 57.1 µM; further: potency means the concentration at half of the fitted maximal effect; nearly all actives have a fitted effect of over 60% in size
Procedure, shortened: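 Luminescent read-out of luciferin formed by 5 nM human CYP2D6 demethylating 30 uM Luciferin-ME EGE (Km level) over 60 min at room temperature after NADPH regeneration addition. Data normalized to full inhibition by 1.43 uM quinidine.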

[19] = biological target: Ubiquitin carboxyl-terminal hydrolase 1 (Homo sapiens) (UniProt O94782); assay: Inhibitors of USP1/UAF1: Pilot qHTS (AID 504865); conditions: purified USP1/UAF1, Ub-rhodamine cleavage fluorescence; series mostly up to 114 µM;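 further: rhodamine fluorescence freed from ubiquitin-rhodamine substrate followed over time; top concentration of the series differs between compounds; on the % scale 0 is the no-effect control and ±100 the full control effect; nearly all actives have a fitted effect of over 35% in size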
Sequence of Ubiquitin carboxyl-terminal hydrolase 1 (Homo sapiens) (O94782 whole entry, looked up): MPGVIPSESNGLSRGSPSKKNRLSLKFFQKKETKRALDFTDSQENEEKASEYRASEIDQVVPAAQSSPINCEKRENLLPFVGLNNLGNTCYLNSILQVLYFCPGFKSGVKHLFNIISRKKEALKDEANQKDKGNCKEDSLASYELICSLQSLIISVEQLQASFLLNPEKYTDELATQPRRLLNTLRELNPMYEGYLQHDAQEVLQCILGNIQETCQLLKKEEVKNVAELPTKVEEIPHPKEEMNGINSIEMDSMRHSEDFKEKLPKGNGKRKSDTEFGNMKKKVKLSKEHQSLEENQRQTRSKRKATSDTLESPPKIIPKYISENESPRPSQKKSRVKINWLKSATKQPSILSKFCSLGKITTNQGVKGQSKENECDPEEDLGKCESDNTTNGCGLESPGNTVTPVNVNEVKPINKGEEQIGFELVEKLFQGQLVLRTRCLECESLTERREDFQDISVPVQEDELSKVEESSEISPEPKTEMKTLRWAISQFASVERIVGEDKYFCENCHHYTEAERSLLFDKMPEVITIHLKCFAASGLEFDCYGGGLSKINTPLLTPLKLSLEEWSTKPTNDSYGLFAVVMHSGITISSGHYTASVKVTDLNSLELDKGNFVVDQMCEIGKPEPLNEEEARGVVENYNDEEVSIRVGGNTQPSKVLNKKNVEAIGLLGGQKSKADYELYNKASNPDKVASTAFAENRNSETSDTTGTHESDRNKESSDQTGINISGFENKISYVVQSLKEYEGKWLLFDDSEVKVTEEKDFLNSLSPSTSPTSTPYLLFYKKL
Procedure, shortened: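 1nM USP1/UAF1 + cpd, 15 min RT; start w/ Ub-Rho 150nM final; kinetic FL 480/540 nm, 6 reads q60 s. Buffer 50mM HEPES pH 7.8, 0.5mM EDTA, 1mM TCEP, 0.01% Tween-20, 0.1 mg/ml BSA.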

[20] = biological target: 3',5'-cyclic-AMP phosphodiesterase 4B (Homo sapiens) (UniProt Q07343); assay: qHTS Assay for Inhibitors of PDE-IV (AID 607; active means well fitted activation curve with a large enough effect in the main read-out, with a control signal flat, not every such curve was filed as active; further: % of control where 0% means no effect); conditions: HEK293 ACTOne CNG channel cells, membrane potential fluorescence; series mostly up to 22.9 µM
Sequence of 3',5'-cyclic-AMP phosphodiesterase 4B (Homo sapiens) (Q07343 whole entry, looked up): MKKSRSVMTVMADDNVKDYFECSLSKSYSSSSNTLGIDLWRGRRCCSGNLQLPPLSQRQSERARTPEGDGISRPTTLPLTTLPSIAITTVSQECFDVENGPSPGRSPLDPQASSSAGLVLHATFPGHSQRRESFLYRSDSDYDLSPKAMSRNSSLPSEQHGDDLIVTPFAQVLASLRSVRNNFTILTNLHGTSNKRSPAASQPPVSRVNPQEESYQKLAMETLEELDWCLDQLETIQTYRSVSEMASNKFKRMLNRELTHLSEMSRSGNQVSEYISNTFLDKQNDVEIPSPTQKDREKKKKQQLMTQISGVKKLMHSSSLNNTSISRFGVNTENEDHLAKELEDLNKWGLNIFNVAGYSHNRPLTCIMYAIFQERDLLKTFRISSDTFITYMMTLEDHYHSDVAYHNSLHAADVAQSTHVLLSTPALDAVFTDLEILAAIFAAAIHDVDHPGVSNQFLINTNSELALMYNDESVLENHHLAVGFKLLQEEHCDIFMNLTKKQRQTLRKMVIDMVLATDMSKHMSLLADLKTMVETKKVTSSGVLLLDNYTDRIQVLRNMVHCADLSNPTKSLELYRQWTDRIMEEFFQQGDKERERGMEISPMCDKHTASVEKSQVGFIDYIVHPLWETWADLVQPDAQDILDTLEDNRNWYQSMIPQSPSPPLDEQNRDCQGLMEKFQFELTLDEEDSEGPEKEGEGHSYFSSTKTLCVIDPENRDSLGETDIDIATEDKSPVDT
Procedure, shortened: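 Live HEK293 cells with a modified cyclic nucleotide-gated (CNG) channel report intracellular cAMP via membrane-potential dye fluorescence (ex 535/em 590 nm). Endogenous PDE-IV was targeted. Compounds were tested at up to 22.9 uM final; RO 20-1724 100 uM served as control.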

[21] = measured here: cell count channel max response
[22] = measured here: lipid channel max response

CCCN(CCC)[C@@H]1CCc2c(OC)cccc2[C@@H]1C
Potency [1]: 31.6 µM (active)
Potency [2]: > 46 µM (inactive)
outcome [3]: inactive
activity change, negative = inhibition ([4]; at 57.5 µM (top of the series)): -0.226% (inactive)
max response [4, 21]: 8.03%
max response [4, 22]: 12.1%
Potency [5]: inactive
Potency [6]: inactive
Potency [7]: inactive

Cc1o[nH]c(=O)c1C[C@H](N)C(=O)O
outcome [8]: inactive
Potency [1]: inactive and 31.6 µM (active)
activity change, negative = inhibition ([9]; at 38 µM (top of the series)): -2.02% (inactive)
Potency [2]: > 46 µM (inactive)
Potency [10]: > 46 µM (inactive)
outcome [3]: inactive
Potency [11]: 2.51 µM (active)
outcome [12]: inactive
outcome [13]: inactive
outcome [14]: inactive
outcome [15]: inactive
outcome [16]: inactive
outcome [17]: inactive
activity change, negative = inhibition ([4]; at 57.5 µM (top of the series)): 5.07% (inactive) and 0.872% (inactive) and 1.49% (inactive)
max response [4, 21]: 9.71% and 20.6% and -4.26%
max response [4, 22]: 15.4% and 23.1% and -1.44%
Potency [5]: inactive
Potency [6]: inactive
Potency [7]: inactive

c1ccc(C[C@@H](c2ccccc2)N2CCCCC2)cc1
Potency [1]: 15.8 µM (active)
Potency [2]: > 46 µM (inactive)
Potency [10]: > 46 µM (inactive)
outcome [3]: inactive
Potency [18]: 2 µM (active)
activity change, negative = inhibition ([4]; at 57.5 µM (top of the series)): -5.07% (inactive)
max response [4, 21]: -11.4%
max response [4, 22]: -18.1%
Potency [19]: inactive
Potency [5]: inactive
Potency [6]: inactive
Potency [7]: inactive

CC[N+](CC)(CCCNC1=CC(=O)C(NCCC[N+](CC)(CC)Cc2ccccc2)=CC1=O)Cc1ccccc1
Potency [2]: > 46 µM (inactive)
Potency [10]: > 46 µM (inactive)
activity change, negative = inhibition ([4]; at 57.5 µM (top of the series)): 3.42% (inactive)
max response [4, 21]: -5.38%
max response [4, 22]: -3.95%
Potency [5]: inactive
Potency [6]: inactive
Potency [7]: inactive

NC(N)=Nc1ccc2[nH]c3c(c2c1)C[C@]1(O)[C@@H]2Cc4ccc(O)c5c4[C@]1(CCN2CC1CC1)[C@@H]3O5
Potency [1]: inactive
Potency [2]: > 46 µM (inactive)
Potency [10]: > 46 µM (inactive)
activity change, negative = inhibition ([4]; at 57.5 µM (top of the series)): -1.94% (inactive)
max response [4, 21]: 2.17%
max response [4, 22]: 1.06%
Potency [19]: inactive
Potency [5]: inactive
Potency [6]: inactive
Potency [7]: inactive

CC1OC(=O)C(C(C)C)NC(=O)C(C(C)C)OC(=O)C(C(C)C)NC(=O)C(C)OC(=O)C(C(C)C)NC(=O)C(C(C)C)OC(=O)C(C(C)C)NC(=O)C(C)OC(=O)C(C(C)C)NC(=O)C(C(C)C)OC(=O)C(C(C)C)NC1=O (stereo not drawn)
Potency [4]: 0.316 µM (active)
max response [4, 21]: 0.207%
max response [4, 22]: -94.2%
Potency [6]: inactive
Potency [7]: inactive

O=C1CS[C@@H](c2ccccc2Cl)c2cc(Cl)ccc2N1
Potency [2]: > 46 µM (inactive)
Potency [5]: inactive
Potency [6]: inactive
Potency [7]: inactive

CN1C[C@H](CNC(=O)OCc2ccccc2)C[C@H]2c3cccc4c3c(cn4C)C[C@@H]21
activity change, negative = inhibition ([9]; at 17.2 µM (top of the series)): -3.47% (inactive)
Potency [2]: > 20.6 µM (inactive)
Potency [10]: > 20.6 µM (inactive) and > 46 µM (inactive)
outcome [3]: inactive
Potency [20]: inactive
activity change, negative = inhibition ([4]; at 25.7 µM (top of the series)): -3.64% (inactive)
max response [4, 21]: -21.4%
max response [4, 22]: -20.5%
Potency [5]: inactive
Potency [6]: inactive
Potency [7]: inactive

Oc1ccc2c3c1O[C@H]1c4[nH]c5c(c4C[C@@]4(O)[C@@H](C2)N(CC2CC2)CC[C@]314)C[C@]1(O)[C@H]2Cc3ccc(O)c4c3[C@@]1(CCN2CC1CC1)[C@@H]5O4
Potency [2]: > 46 µM (inactive)
Potency [10]: > 46 µM (inactive)
outcome [3]: inactive
Potency [20]: inactive
activity change, negative = inhibition ([4]; at 57.5 µM (top of the series)): -0.108% (inactive)
max response [4, 21]: 16.4%
max response [4, 22]: 18.7%
Potency [5]: inactive
Potency [6]: inactive
Potency [7]: inactive
